In the supplement of paper PMC10477191:
± gives the standard deviation of the averaged measurements.

Experiments:
Assay in all cases: odor-evoked OSN spike response (post minus pre-stimulus); higher = stronger neuronal excitation
Details in all cases: odor dilution: 10^-4
[1] = test system: Drosophila ezoana antennal basiconic sensillum ab1
In short: (§1)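 The response is the change in spike frequency between pre-stimulus and post-stimulus windows, averaged over replicate sensilla. Both windows lasted 1 second, and spikes were counted with Auto Spike software. Single sensillum recordings used a tungsten electrode at the base of antennal basiconic sensilla on restrained adult flies, with up to 3 sensilla per fly, and odorant at 10^−4 in mineral oil or DMSO (10 µl on filter paper) was delivered as a 500 ms pulse into a charcoal-filtered, humidified 1.5 l min^−1 air stream.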

[2] = test system: Drosophila ezoana antennal basiconic sensillum ab3
In short: as §1

[3] = test system: Drosophila virilis antennal basiconic sensillum AB2
In short: as §1

SMILES: CC(C)=O [acetone]
- odor-evoked OSN spike response [1]: 67.1 ± 24 spikes/s
- odor-evoked OSN spike response [2]: 63.3 ± 28 spikes/s
- odor-evoked OSN spike response [3]: 53.7 ± 24 spikes/s
